The source of these data is PubChem BioAssay.

The nature of assay [1]: drug combination growth inhibition, ovarian cancer – cell-based, oncology-focused library, rucaparib conditional, profiling panel (AID 1508598). Conditions: patient-derived ovarian cancer cells, CellTiter-Glo viability, 144 h, stronger effect = lower value.
The nature of assay [2]: viability loss in pontine glioma line – cell-based, SU-DIPG-XVII, MIPE5.0, CellTiter-Glo, qHTS, dose response (AID 1347060; cut-off not given, nearly all actives have AC50 up to about 26 µM;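 further: cells exposed to compound for 48 hours before viability readout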). Conditions: CellTiter-Glo ATP luminescence.
Assay [3] can be described thus: viability loss in pontine glioma line – cell-based, JHH-DIPG-1, MIPE4.0, CellTiter-Glo, qHTS, dose response (AID 1347062; cut-off not given, nearly all actives have AC50 up to about 27 µM;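 further: cells exposed to compound for two days before readout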). Conditions: JHH-DIPG-1 viability, CellTiter-Glo ATP luminescence.
Assay [4] in a line: viability loss in pontine glioma line – cell-based, SU-DIPG-IV, MIPE4.0, CellTiter-Glo, qHTS, dose response (AID 1347063; cut-off not given, nearly all actives have AC50 up to about 30 µM;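 further: compound exposure lasted 48 hours before the viability readout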). Particulars: CellTiter-Glo ATP luminescence.
A short description of assay [5]: viability loss in pontine glioma line – cell-based, SU-DIPG-XIII, MIPE5.0, CellTiter-Glo, qHTS, dose response (AID 1347064; cut-off not given, nearly all actives have AC50 up to about 23 µM;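 further: cells exposed to compound for 48 hours before the viability read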). Conditions: CellTiter-Glo ATP luminescence.
Assay [6] in a line: viability loss in pontine glioma line – cell-based, SU-DIPG-XXV, MIPE5.0, CellTiter-Glo, qHTS, dose response (AID 1347065; cut-off not given, nearly all actives have AC50 up to about 26 µM;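 further: cells exposed to compound for 48 hours before ATP readout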). Particulars: CellTiter-Glo ATP luminescence. Background: Cellular ATP, detected with luciferase, serves as a proxy for viable cell number.
A short description of assay [7]: growth inhibition of DIPG cells – cell-based, MIPE4.0 library, CellTiter-Glo luminescence, qHTS (AID 1347066; cut-off not given, nearly all actives have AC50 up to about 30 µM;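 further: cells exposed to compound for 48 hours before readout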). Conditions: SU-DIPG-VI viability, CellTiter-Glo ATP luminescence.
Assay [8] can be described thus: JHH-DIPG-1 glioma cell viability, MIPE5.0 library, CellTiter-Glo luminescence, qHTS (AID 1347067; cut-off not given, nearly all actives have AC50 up to about 26 µM;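 further: cells exposed to compound for 48 hours before readout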). Conditions: JHH-DIPG-1 glioma viability, CellTiter-Glo ATP luminescence.
Assay [9] in a line: compounds altering HSF1 focus formation in cells – imaging, Selleck Cancer Library (AID 1347162; in the data active means plate-normalised HSF1 focus index below about 0.46). Particulars: human cells, HSF1 nuclear foci imaging, at 10 µM; SSMD: measured here: HSF1 foci SSMD mean; cell count: measured here: cell number; plate-normalised HSF1 focus index: stronger effect = lower value.
A short description of assay [10]: growth inhibition of DIPG cells – cell-based, MIPE5.0 library, qHTS (AID 1347068; cut-off not given, nearly all actives have IC50 up to about 30 µM;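 further: cells exposed to compound for 48 hours before viability readout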). Particulars: SU-DIPG-XXV viability. On the technique in general: In qHTS, concentration-response curves come from the screen itself.
[11] abbreviates: at 0.0195 µM, OCI-P5x cells, with rucaparib 20 µM, 100% = cells with rucaparib alone.
Setting [12] is: at 0.0195 µM, OCI-P5x cells, without rucaparib.
The mark [13] stands for this setting: at 0.0781 µM, OCI-C5x cells, with rucaparib 10 µM, 100% = cells with rucaparib alone.
Where [14] appears, read: at 0.0781 µM, OCI-C5x cells, without rucaparib.
[15] abbreviates: at 0.0781 µM, OCI-P5x cells, with rucaparib 20 µM, 100% = cells with rucaparib alone.
Setting [16] is: at 0.0781 µM, OCI-P5x cells, without rucaparib.
[17] abbreviates: at 0.313 µM, OCI-C5x cells, with rucaparib 10 µM, 100% = cells with rucaparib alone.
[18] abbreviates: at 0.313 µM, OCI-C5x cells, without rucaparib.
Setting [19] is: at 0.313 µM, OCI-P5x cells, with rucaparib 20 µM, 100% = cells with rucaparib alone.
Setting [20] is: at 0.313 µM, OCI-P5x cells, without rucaparib.
[21] abbreviates: at 1.25 µM, OCI-C5x cells, with rucaparib 10 µM, 100% = cells with rucaparib alone.
[22] abbreviates: at 1.25 µM, OCI-C5x cells, without rucaparib.
The mark [23] stands for this setting: at 1.25 µM, OCI-P5x cells, with rucaparib 20 µM, 100% = cells with rucaparib alone.
Setting [24] is: at 1.25 µM, OCI-P5x cells, without rucaparib.
Setting [25] is: at 5 µM, OCI-C5x cells, with rucaparib 10 µM, 100% = cells with rucaparib alone.
The mark [26] stands for this setting: at 5 µM, OCI-C5x cells, without rucaparib.
Setting [27] is: at 5 µM, OCI-P5x cells, with rucaparib 20 µM, 100% = cells with rucaparib alone.
Where [28] appears, read: at 5 µM, OCI-P5x cells, without rucaparib.

Results filed as inconclusive are left out. Calls of active or inactive are those of the source.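 How the source made its calls, unless noted: active means normalized viability below 100% at a tested concentration; inactive means the rest.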

On to `NC1(c2ccc(-c3nc4ccn5c(=O)[nH]nc5c4cc3-c3ccccc3)cc2)CCC1`, for which the viability (in general, a read-out of living cells in per cent, often relative to untreated cells) in assay [1] (setting [11]) is 100% (inactive); in assay [1] (setting [12]), 104% (inactive); in assay [1] (setting [13]) it was 119% (inactive); in assay [1] (setting [14]) it was 133% (inactive); in assay [1] (setting [15]), 98.1% (active); in assay [1] (setting [16]), 98.2% (active). Moreover, the viability in [1] (setting [17]) is 131% (inactive); in assay [1] (setting [18]), 141% (inactive); in assay [1] (setting [19]), 90.4% (active); in assay [1] (setting [20]), 110% (inactive); in assay [1] (setting [21]), 107% (inactive); in [1] (setting [22]), 150% (inactive). The viability in assay [1] (setting [23]) is 88.6% (active); in [1] (setting [24]), 103% (inactive); in [1] (setting [25]) it was 134% (inactive); in assay [1] (setting [26]) it was 144% (inactive); in [1] (setting [27]), 104% (inactive); in assay [1] (setting [28]), 106% (inactive).

As to `Cc1[nH]c(/C=C2\C(=O)Nc3ccc(S(=O)(=O)N(C)c4cccc(Cl)c4)cc32)c(C)c1C(=O)N1CCN(C)CC1`, the AC50 (usually the midpoint of the concentration-response curve, whichever way the signal moves) is 9.34 µM (active) in [2]; 20.9 µM (active) in [3]; 23.5 µM (active) in [4]; 7.42 µM (active) in assay [5]; 7.42 µM (active) in [6]; 11.8 µM (active) in assay [7]. In assay [8], the concentration at half-maximal activity (AC50) is 8.33 µM (active). In [9], this compound had an SSMD of 1.63. This compound also registered a cell count in [9] of 7040. Also, in assay [9], the plate-normalised HSF1 focus index was 1.1 (inactive).

With `CC[C@@H]1C(=O)N(C)c2cnc(Nc3ccc(C(=O)NC4CCC(N5CCN(CC6CC6)CC5)CC4)cc3OC)nc2N1C(C)C` (some centres undefined), the AC50 in assay [2] is 0.0742 µM (active); in assay [3], 6.62 µM (active); in assay [4], 2.35 µM (active); in [5], 5.9 µM (active); in [6], 0.0525 µM (active); in [7], 20.9 µM (active). For the same compound, the concentration at half-maximal activity (AC50) in assay [8] is 4.17 µM (active). Besides, in assay [10], the concentration for half-maximal inhibition (IC50) – broadly, the concentration that gives 50% inhibition – is 6.61 µM (active). The compound also returned an SSMD in assay [9] of 4.31. Moreover, the cell count in [9] was 7310. Also, in assay [9], the plate-normalised HSF1 focus index is 1.16 (inactive). The viability in assay [1] (at 0.000305 µM, OCI-C5x cells, with rucaparib 10 µM, 100% = cells with rucaparib alone) was 101% (inactive); in assay [1] (at 0.000305 µM, OCI-C5x cells, without rucaparib), 104% (inactive); in assay [1] (at 0.000305 µM, OCI-P5x cells, with rucaparib 20 µM, 100% = cells with rucaparib alone) it was 97.4% (active); in [1] (at 0.000305 µM, OCI-P5x cells, without rucaparib), 102% (inactive); in [1] (at 0.00122 µM, OCI-C5x cells, with rucaparib 10 µM, 100% = cells with rucaparib alone) it was 107% (inactive); in [1] (at 0.00122 µM, OCI-C5x cells, without rucaparib), 102% (inactive). The viability was 100% (inactive) in assay [1] (at 0.00122 µM, OCI-P5x cells, with rucaparib 20 µM, 100% = cells with rucaparib alone); 95.9% (active) in assay [1] (at 0.00122 µM, OCI-P5x cells, without rucaparib); 89.2% (active) in assay [1] (at 0.00488 µM, OCI-C5x cells, with rucaparib 10 µM, 100% = cells with rucaparib alone); 87.7% (active) in assay [1] (at 0.00488 µM, OCI-C5x cells, without rucaparib); 84.5% (active) in [1] (at 0.00488 µM, OCI-P5x cells, with rucaparib 20 µM, 100% = cells with rucaparib alone); 26.8% (active) in [1] (at 0.00488 µM, OCI-P5x cells, without rucaparib). For the same compound, the viability is 51.8% (active) in [1] (at 0.0195 µM, OCI-C5x cells, with rucaparib 10 µM, 100% = cells with rucaparib alone); 43.7% (active) in assay [1] (at 0.0195 µM, OCI-C5x cells, without rucaparib); 64.2% (active) in assay [1] (setting [11]); 18.3% (active) in [1] (setting [12]); 49.3% (active) in [1] (setting [13]); 32.9% (active) in [1] (setting [14]). The viability is 67.2% (active) in assay [1] (setting [15]); 20.5% (active) in assay [1] (setting [16]); 41.4% (active) in [1] (setting [17]); 36.3% (active) in [1] (setting [18]); 70.1% (active) in [1] (setting [19]); 17.3% (active) in [1] (setting [20]). Also, the viability in [1] (setting [21]) is 26.6% (active); in assay [1] (setting [22]), 25.2% (active); in [1] (setting [23]), 9.33% (active); in assay [1] (setting [24]), 13.8% (active); in assay [1] (setting [25]) it was 4.03% (active); in assay [1] (setting [26]) it was 21.5% (active). The viability was 1.64% (active) in assay [1] (setting [27]) and 12.5% (active) in [1] (setting [28]).

With `C=CC(=O)Nc1cc2c(Nc3ccc(F)c(Cl)c3)ncnc2cc1C#CC(C)(C)N1CCN(C)CC1`, the AC50 is 2.95 µM (active) in [2]; 5.26 µM (active) in assay [3]; 1.87 µM (active) in [4]; 4.68 µM (active) in assay [5]; 5.9 µM (active) in assay [6]; 5.9 µM (active) in assay [7]. The half-maximal activity concentration (AC50) in assay [8] is 4.17 µM (active). In addition, in assay [10], the 50% inhibitory concentration (IC50) was 7.42 µM (active).
